From PubChem
Many of the other results were omitted from the sample, so hits are more common in it than they were.
NOMO-1 viab – NOMO-1 AML cell viability reduction, primary screen, STK33 inhibitor project, CellTiter-Glo luminescence. hit rate 7.5% among 37,000. NOMO-1 AML viability, 72 h. AID 2330, 2010. inhibition, % (concentration not given with the values); in the data active = inhibition above about 80%; inconclusive = no clear call, values can overlap the other calls
PD-1 reversal – activators reversing PD-1 mediated T-cell inhibition, primary screen, luminescence, primary human CD4 T cells, PD-L1 beads. CellTiter-Glo 96 h. 29,000 tested, under 10 active. activation, % (test concentration not listed); call rule not given here;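 also: 0% = median vehicle wells and 100% = positive control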
ROS inducer – ROS inducers in U2OS cancer cells, primary screen, cell-based, H2DCF-DA fluorescence; U2OS ROS induction; ROS induction (% of piperlongumine), % at 10 µM; hit rate 2% among 46,000; AID 624156, 2012; in the data active = ROS induction above about 79%, passing the limit was not always enough; inconclusive = no clear call, values can overlap the other calls;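 also: 0% = DMSO vehicle median and 100% = reference compound median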
Active calls of the source: *; ? = inconclusive; . = no result shown.

SMILES | NOMO-1 viab | PD-1 reversal | ROS inducer
COc1ccc(NC(=O)Nc2ccc3c(c2)CC(=O)N([C@@H](C)CO)C[C@H](C)[C@@H](CN(C)S(=O)(=O)c2ccc(C)cc2)O3)cc1 | 24 | -2 | -13
CCC(C)C(=O)N1CCN(c2cccc(Cl)c2)CC1 (centres undefined) | . | . | -10
Cc1ccc(CSc2nc3ccccc3c3nc(CCc4c(C)n[nH]c4C)nn23)cc1 | . | . | 12
O=C(NC1CC1)c1ccc2c(c1)N(Cc1ccccc1)C(=O)CS2 | . | . | -1
C[C@H]1CN([C@@H](C)CO)C(=O)c2cc(NC(=O)Nc3cccc4ccccc34)ccc2O[C@H]1CN(C)Cc1ccccc1 | 14 | -1 | 16
COc1ccc(C(CC(=O)NCc2ccc(C)cc2)N2Cc3ccccc3C2=O)cc1OC (centres undefined) | . | . | 1
C[C@H]1CN([C@@H](C)CO)C(=O)c2cc(N(C)C)ccc2O[C@H]1CN(C)Cc1ccc(C(=O)Nc2ccccc2N)cc1 | 110* | -2 | 13
CC(C)NC(=O)N(C)C[C@@H]1Oc2c(NC(=O)c3ccncc3)cccc2C(=O)N([C@@H](C)CO)C[C@H]1C | 11 | . | 101*
O=C(/C=C/c1ccc(O)cc1)OC[C@H]1O[C@@H](Oc2cc(O)c3c(c2)OC(c2ccc(O)cc2)CC3=O)[C@H](O)[C@@H](OC(=O)/C=C/c2ccc(O)cc2)[C@@H]1O (some centres undefined) | 120* | -1 | 165*
CCOC(=O)c1cc(C)nc(N2CCC(C(N)=O)CC2)c1C#N | . | . | 1
COc1ccc(S(=O)(=O)Nc2cc(C)cc(C)c2)cc1 | 96* | 0 | -1
Cn1cnc2c(cnn2-c2ccc(F)cc2)c1=O | . | . | -11
Cn1ncc2c1ncn1nc(-c3ccccc3)nc21 | . | . | -2
Cc1c(-c2ccccc2)nc2sc3c(c2c1N)CCCC3 | . | . | 92*
Cc1ccc(N(Cc2ccco2)C(=O)c2cccc(S(=O)(=O)N(C)C)c2)cc1 | 37 | -2 | 138*
C[C@H](CO)N1C[C@H](C)[C@H](CN(C)Cc2ccc(Cl)c(Cl)c2)Oc2c(NC(=O)Nc3ccc4c(c3)OCO4)cccc2C1=O | 71 | -3 | 22
CCCNC(=O)Nc1ccc(N2CCC(C(F)(F)F)CC2)nc1 | -34 | 0 | 20
C[C@H]1CN([C@@H](C)CO)C(=O)c2cccc(NC(=O)Nc3ccccc3)c2O[C@@H]1CN(C)Cc1ccc(Cl)c(Cl)c1 | 64 | 0 | 89*
COC1CC(=O)C23C(=O)NC(CC(C)C)C2C(C)C(C)=CC3/C=C(\C)CCC(O)C1O (centres undefined) | 89* | -6 | -2
Cc1ccc(/C=C/C(=O)N(Cc2ccccc2)c2ccccn2)cc1 | . | . | 16
C[C@H](CO)N1C[C@H](C)[C@H](CN(C)Cc2ccc(Oc3ccccc3)cc2)Oc2c(NC(=O)Nc3cccc4ccccc34)cccc2C1=O | 122* | -11 | 53
CCCOc1ccc(/C=C/C(=O)Nc2nccs2)cc1OC | . | . | -3
CCNC(=O)c1ccc2c(c1)sc1nc(-c3ccc(OC)cc3)cn12 | . | . | 70
Nc1nnnn1/N=C1/C(=O)Nc2ccc(Br)cc21 | 57 | 0 | -3
CC(C)c1ccccc1Oc1coc2cc(OCC(=O)NC3CCCCC3)ccc2c1=O | . | . | 51
SMILES | NOMO-1 viab | PD-1 reversal | ROS inducer
Cc1cc(C)cc(-n2c(SCC(=O)Nc3ccccc3C(F)(F)F)nc3c(c2=O)SCC3)c1 | . | . | 5
COc1ccc(NC(=O)Nc2ccc3c(c2)C(=O)N([C@H](C)CO)C[C@H](C)[C@H](CN(C)Cc2ccncc2)O3)cc1 | 94* | 0 | -5
Cc1cc2ccccc2n2c(SCC(N)=O)nnc12 | 21 | . | .
COc1cc(/C=C/C(=O)N2CCC(C)CC2)ccc1OCc1ccccc1 | . | . | -1
COc1ccc(CN(C)C[C@@H]2Oc3ccc(NC(=O)c4ccncc4)cc3C(=O)N([C@H](C)CO)C[C@H]2C)cc1 | 16 | . | 149*
O=C(/C=C/c1ccccc1)CC(=O)/C=C/c1ccccc1 | 58 | 0 | 14
C/C=C(/C)C(=O)O[C@H]1C[C@@](C)(O)C(=O)[C@@H](OC(=O)/C(C)=C\C)[C@@]2(C)CC[C@@](O)(C(C)C)[C@H]12 | 34 | 0 | 2
COc1ccc(CN(C)C[C@@H]2OCCCC[C@@H](C)Oc3ccc(NS(=O)(=O)c4ccc(Cl)cc4)cc3C(=O)N([C@H](C)CO)C[C@@H]2C)cc1 | 30 | -2 | 58
O=C(Nc1ccc(F)cc1F)c1cnccn1 | . | . | -10
COC(=O)CN1C(=O)S/C(=C/c2ccc(-c3ccc(C(=O)O)cc3)o2)C1=O | . | . | 52
CCOC(=O)N1CCN(C(=O)CN(C2CCCCC2)S(=O)(=O)c2ccccc2)CC1 | . | . | 1
COC(=O)C1=C(N)OC2=C(C(=O)CC(C)(C)C2)C1c1ccc(C(=O)OC)cc1 (centres undefined) | 9 | 1 | 12
COc1ccc2c(c1OC)CN(C)CCc1cc3c(cc1C(=O)C2)OCO3 | 6 | -2 | -5
Cc1cccc(N2CCN(C(=O)Nc3ccccc3)CC2C)c1 (centres undefined) | . | . | 10
